According to the supplement of paper PMC10849652:
Targets with a hit are over-represented here; the source holds about 7,900 in all. About 0.6% of all pairs of compound and target were hits.

compound: NC(=O)Nc1cc(-c2cccc(F)c2)sc1C(=O)N[C@H]1CCCNC1; assay: log2 fold change, soluble protein after heating vs DMSO (PISA); higher = thermal stabilisation; K562 cells, 10 uM, 30 min; active = over 0.2 and 3.5 SD of the protein, either way, in both replicates (recomputed)
Method in brief: (§1)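 Soluble protein was defined as the supernatant after 21,000xg for 90 min. It came from K562 cells at 2×10^6 cells/mL given 10 μM compound for 30 min, heated in aliquots for 3 min across 48°C-58°C, pooled, and extracted in PBS with 0.5% NP-40 at 4°C, and was quantified by TMTpro 16plex LC-MS/MS with equalised channel sums. Thermal stability against control samples, from duplicates, is reported as log2 fold change.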

UniProt O95628, sequence (O95628 whole entry, looked up): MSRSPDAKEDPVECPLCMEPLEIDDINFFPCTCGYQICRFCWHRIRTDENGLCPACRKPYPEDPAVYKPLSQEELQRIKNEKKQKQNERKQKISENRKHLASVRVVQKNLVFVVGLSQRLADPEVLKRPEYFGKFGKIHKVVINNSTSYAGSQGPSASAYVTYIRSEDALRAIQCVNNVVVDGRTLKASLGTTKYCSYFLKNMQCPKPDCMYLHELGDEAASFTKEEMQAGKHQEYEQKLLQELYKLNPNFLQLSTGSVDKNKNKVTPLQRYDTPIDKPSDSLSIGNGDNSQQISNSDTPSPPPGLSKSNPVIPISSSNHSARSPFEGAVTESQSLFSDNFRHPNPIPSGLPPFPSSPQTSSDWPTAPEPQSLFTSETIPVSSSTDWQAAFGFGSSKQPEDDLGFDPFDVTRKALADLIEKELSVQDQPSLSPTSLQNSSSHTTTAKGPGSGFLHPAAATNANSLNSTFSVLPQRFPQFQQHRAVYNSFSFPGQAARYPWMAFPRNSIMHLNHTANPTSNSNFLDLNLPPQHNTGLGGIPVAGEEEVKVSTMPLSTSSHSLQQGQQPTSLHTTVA
UniProt P30305, sequence (P30305 whole entry, looked up): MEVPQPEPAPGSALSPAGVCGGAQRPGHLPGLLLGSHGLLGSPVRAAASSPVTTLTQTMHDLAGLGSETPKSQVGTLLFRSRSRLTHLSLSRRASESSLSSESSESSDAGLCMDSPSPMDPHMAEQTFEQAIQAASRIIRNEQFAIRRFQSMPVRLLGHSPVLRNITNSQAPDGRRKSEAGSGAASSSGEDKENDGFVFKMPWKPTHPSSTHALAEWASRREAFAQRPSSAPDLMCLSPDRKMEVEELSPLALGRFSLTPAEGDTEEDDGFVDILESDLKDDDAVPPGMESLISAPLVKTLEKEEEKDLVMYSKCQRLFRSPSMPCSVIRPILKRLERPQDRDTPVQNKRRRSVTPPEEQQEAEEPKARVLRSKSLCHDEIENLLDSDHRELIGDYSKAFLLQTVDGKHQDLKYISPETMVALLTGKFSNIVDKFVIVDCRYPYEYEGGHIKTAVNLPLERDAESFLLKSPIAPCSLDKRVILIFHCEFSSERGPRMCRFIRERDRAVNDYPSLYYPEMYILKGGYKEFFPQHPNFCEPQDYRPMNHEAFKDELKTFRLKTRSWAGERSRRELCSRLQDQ
UniProt Q9BWU1, sequence (Q9BWU1 whole entry, looked up): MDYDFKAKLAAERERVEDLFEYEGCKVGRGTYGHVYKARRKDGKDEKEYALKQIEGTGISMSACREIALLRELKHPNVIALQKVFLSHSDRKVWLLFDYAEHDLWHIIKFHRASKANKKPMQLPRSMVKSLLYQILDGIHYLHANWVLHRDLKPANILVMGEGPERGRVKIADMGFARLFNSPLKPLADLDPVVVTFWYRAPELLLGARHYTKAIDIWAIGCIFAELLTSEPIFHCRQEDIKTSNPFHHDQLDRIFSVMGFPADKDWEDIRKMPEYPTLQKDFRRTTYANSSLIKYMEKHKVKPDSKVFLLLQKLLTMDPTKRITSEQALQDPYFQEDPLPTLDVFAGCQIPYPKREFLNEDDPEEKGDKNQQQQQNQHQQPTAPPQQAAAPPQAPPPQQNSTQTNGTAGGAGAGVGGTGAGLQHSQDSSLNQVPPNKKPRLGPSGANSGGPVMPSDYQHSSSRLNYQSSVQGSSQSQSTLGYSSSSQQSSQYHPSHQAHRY
UniProt P35790, sequence (P35790 whole entry, looked up): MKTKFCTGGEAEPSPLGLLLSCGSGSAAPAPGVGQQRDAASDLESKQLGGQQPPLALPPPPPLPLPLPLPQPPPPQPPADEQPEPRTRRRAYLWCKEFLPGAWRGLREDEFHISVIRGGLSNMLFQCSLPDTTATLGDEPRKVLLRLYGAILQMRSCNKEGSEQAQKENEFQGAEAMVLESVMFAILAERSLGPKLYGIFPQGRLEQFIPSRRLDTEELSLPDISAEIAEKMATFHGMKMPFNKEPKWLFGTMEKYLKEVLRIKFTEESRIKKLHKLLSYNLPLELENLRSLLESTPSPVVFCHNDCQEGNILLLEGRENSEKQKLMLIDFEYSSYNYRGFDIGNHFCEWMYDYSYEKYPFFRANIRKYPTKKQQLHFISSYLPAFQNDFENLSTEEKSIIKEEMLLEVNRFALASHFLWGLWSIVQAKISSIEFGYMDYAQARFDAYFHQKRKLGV
UniProt Q7KZN9, sequence (Q7KZN9 whole entry, looked up): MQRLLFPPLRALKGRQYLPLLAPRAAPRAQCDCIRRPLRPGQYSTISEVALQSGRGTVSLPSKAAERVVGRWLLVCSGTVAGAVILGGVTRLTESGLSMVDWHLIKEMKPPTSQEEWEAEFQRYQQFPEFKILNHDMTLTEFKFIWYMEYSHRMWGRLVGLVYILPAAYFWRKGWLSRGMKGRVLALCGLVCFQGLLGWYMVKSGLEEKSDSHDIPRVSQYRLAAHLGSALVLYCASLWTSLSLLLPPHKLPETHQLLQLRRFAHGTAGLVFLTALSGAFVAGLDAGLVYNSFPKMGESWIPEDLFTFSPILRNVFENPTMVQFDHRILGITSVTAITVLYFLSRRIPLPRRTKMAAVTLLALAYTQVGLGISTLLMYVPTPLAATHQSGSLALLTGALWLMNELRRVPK
UniProt Q14839, sequence (Q14839 whole entry, looked up): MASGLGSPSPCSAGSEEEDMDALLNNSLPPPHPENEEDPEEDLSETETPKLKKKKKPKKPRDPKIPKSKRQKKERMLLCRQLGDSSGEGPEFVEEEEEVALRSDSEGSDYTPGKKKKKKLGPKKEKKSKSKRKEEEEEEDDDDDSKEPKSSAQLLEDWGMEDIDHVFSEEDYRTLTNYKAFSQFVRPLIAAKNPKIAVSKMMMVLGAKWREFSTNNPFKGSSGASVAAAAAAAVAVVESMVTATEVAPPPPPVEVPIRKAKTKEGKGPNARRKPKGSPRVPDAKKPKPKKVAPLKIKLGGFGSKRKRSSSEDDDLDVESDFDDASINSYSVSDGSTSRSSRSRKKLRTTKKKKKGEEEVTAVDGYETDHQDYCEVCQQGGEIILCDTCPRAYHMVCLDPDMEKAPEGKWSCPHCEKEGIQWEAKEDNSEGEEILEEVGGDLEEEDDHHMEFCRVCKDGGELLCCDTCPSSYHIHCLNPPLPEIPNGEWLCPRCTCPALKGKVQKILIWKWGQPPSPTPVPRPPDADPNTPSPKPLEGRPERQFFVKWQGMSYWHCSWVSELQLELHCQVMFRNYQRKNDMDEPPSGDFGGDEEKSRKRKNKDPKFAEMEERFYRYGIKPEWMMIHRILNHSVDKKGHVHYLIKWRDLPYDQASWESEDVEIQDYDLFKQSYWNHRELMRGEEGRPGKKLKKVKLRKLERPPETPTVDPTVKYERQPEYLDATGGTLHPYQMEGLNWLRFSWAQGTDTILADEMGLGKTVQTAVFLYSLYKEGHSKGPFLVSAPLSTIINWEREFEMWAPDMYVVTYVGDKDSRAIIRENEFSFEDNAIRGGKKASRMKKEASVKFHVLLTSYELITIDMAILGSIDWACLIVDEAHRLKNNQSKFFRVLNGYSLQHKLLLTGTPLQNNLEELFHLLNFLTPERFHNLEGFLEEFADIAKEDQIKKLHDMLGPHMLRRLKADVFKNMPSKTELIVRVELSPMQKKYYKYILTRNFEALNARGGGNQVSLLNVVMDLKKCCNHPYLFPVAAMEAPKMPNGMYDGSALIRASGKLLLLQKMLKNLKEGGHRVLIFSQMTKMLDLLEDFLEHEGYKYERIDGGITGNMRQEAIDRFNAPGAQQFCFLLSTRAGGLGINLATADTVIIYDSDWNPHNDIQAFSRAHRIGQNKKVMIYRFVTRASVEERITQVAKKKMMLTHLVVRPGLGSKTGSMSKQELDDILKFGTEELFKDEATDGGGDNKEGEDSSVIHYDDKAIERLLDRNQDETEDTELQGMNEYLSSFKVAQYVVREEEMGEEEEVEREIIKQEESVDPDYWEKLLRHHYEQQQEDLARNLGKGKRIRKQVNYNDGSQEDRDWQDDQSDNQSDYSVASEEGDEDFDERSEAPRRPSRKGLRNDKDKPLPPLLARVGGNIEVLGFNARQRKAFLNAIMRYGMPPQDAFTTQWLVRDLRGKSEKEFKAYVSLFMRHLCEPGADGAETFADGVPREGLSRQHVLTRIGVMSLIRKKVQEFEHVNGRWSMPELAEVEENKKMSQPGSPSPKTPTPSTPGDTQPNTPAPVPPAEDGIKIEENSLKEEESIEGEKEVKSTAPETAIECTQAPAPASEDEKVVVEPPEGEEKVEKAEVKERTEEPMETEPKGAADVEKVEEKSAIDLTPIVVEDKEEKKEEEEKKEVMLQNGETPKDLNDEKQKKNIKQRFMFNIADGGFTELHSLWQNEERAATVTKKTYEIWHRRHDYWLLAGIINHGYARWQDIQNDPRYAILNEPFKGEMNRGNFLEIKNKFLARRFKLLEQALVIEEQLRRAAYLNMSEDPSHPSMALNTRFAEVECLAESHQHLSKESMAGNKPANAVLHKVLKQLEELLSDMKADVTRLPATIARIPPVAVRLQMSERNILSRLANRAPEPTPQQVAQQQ
UniProt Q00536, sequence (Q00536 whole entry, looked up): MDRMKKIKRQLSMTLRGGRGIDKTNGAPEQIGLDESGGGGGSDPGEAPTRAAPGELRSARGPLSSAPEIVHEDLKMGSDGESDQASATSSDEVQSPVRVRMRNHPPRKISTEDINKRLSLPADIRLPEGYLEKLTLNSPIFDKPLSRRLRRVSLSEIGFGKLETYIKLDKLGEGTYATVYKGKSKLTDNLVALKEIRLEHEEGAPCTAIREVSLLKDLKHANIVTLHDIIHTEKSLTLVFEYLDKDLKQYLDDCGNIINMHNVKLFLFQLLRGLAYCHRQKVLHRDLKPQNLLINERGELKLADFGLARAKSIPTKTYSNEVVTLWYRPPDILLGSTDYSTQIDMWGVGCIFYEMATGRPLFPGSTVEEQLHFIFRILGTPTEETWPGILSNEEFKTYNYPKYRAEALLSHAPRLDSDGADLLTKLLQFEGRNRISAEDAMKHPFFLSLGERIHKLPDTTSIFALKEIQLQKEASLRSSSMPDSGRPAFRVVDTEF
UniProt P61024, sequence (P61024 whole entry, looked up): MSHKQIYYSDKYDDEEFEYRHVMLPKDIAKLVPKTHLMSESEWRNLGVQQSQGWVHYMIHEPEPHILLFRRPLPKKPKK

Row | Target | log2 fold change
1 | CNN2 (UniProt Q99439) | -0.029 (inactive)
2 | CHD4 isoform 2 (UniProt Q14839) | -0.043 (inactive)
3 | CSNK1A1 (UniProt P48729) | -0.067 (inactive)
4 | C4orf33 (UniProt Q8N1A6) | 0.152 (inactive)
5 | CRYM-AS1 (UniProt A6NIL9) | 0.038 (inactive)
6 | CDK16 isoform 2 (UniProt Q00536) | -0.07 (inactive)
7 | CIT isoform 4 (UniProt O14578) | -0.072 (inactive)
8 | CLPTM1L (UniProt Q96KA5) | -0.007 (inactive)
9 | CNOT2 (UniProt Q9NZN8) | -0.012 (inactive)
10 | CD151 (UniProt P48509) | -0.054 (inactive)
11 | CSNK2B (UniProt P67870) | -0.017 (inactive)
12 | COX15 (UniProt Q7KZN9) | 0.003 (inactive)
13 | CCNB1 (UniProt P14635) | -0.031 (inactive)
14 | CBX1 (UniProt P83916) | 0.02 (inactive)
15 | CNOT4 isoform 6 (UniProt O95628) | 0.033 (inactive)
16 | C9orf64 (UniProt Q5T6V5) | 0 (inactive)
17 | CLTB (UniProt P09497) | 0.088 (inactive)
18 | CCDC59 (UniProt Q9P031) | -0.033 (inactive)

Row | Target | log2 fold change
19 | CALCOCO2 isoform 4 (UniProt Q13137) | -0.017 (inactive)
20 | CPT1A (UniProt P50416) | -0.068 (inactive)
21 | COMMD2 (UniProt Q86X83) | -0.007 (inactive)
22 | CBR1 (UniProt P16152) | -0.002 (inactive)
23 | CLCN3 isoform 2 (UniProt P51790) | 0.013 (inactive)
24 | CASP3 (UniProt P42574) | 0.051 (inactive)
25 | CHCHD1 (UniProt Q96BP2) | 0.017 (inactive)
26 | CHKA (UniProt P35790) | 0.015 (inactive)
27 | CCNT1 (UniProt O60563) | -0.027 (inactive)
28 | CDK19 (UniProt Q9BWU1) | -0.131 (inactive)
29 | CAD (UniProt P27708) | 0.033 (inactive)
30 | CHCHD2 (UniProt Q9Y6H1) | -0.039 (inactive)
31 | CDC25B isoform 4 (UniProt P30305) | -0.04 (inactive)
32 | CHCHD4 isoform 2 (UniProt Q8N4Q1) | 0.335 (inactive)
33 | COX7C (UniProt P15954) | 0.009 (inactive)
34 | CLPX (UniProt O76031) | 0.01 (inactive)
35 | CKS1B (UniProt P61024) | -0.029 (inactive)
36 | C19orf53 (UniProt Q9UNZ5) | 0.136 (inactive)

compound: NC(=O)c1cnc(N[C@@H]2CCCC[C@@H]2N)nc1Nc1cccc(-n2nccn2)c1; assay: as above
Method in brief: as §1

Row | Target | log2 fold change
37 | CNN2 (UniProt Q99439) | -0.031 (inactive)
38 | CHD4 isoform 2 (UniProt Q14839) | -0.07 (inactive)
39 | CSNK1A1 (UniProt P48729) | -0.001 (inactive)
40 | C4orf33 (UniProt Q8N1A6) | -0.003 (inactive)
41 | CRYM-AS1 (UniProt A6NIL9) | -0.014 (inactive)
42 | CDK16 isoform 2 (UniProt Q00536) | -0.091 (inactive)
43 | CIT isoform 4 (UniProt O14578) | -0.101 (inactive)
44 | CLPTM1L (UniProt Q96KA5) | 0.007 (inactive)
45 | CNOT2 (UniProt Q9NZN8) | -0.014 (inactive)
46 | CD151 (UniProt P48509) | 0.139 (inactive)
47 | CSNK2B (UniProt P67870) | 0 (inactive)
48 | COX15 (UniProt Q7KZN9) | -0.009 (inactive)
49 | CCNB1 (UniProt P14635) | -0.015 (inactive)
50 | CBX1 (UniProt P83916) | -0.032 (inactive)
51 | CNOT4 isoform 6 (UniProt O95628) | -0.046 (inactive)
52 | C9orf64 (UniProt Q5T6V5) | -0.155 (inactive)
53 | CLTB (UniProt P09497) | 0.101 (inactive)
54 | CCDC59 (UniProt Q9P031) | 0.122 (inactive)

Row | Target | log2 fold change
55 | CALCOCO2 isoform 4 (UniProt Q13137) | -0.075 (inactive)
56 | CPT1A (UniProt P50416) | -0.012 (inactive)
57 | COMMD2 (UniProt Q86X83) | -0.034 (inactive)
58 | CBR1 (UniProt P16152) | 0.025 (inactive)
59 | CLCN3 isoform 2 (UniProt P51790) | 0.014 (inactive)
60 | CASP3 (UniProt P42574) | 0.053 (inactive)
61 | CHCHD1 (UniProt Q96BP2) | -0.142 (inactive)
62 | CHKA (UniProt P35790) | -0.316 (active)
63 | CCNT1 (UniProt O60563) | -0.03 (inactive)
64 | CDK19 (UniProt Q9BWU1) | -0.135 (inactive)
65 | CAD (UniProt P27708) | -0.014 (inactive)
66 | CHCHD2 (UniProt Q9Y6H1) | -0.011 (inactive)
67 | CDC25B isoform 4 (UniProt P30305) | -0.07 (inactive)
68 | CHCHD4 isoform 2 (UniProt Q8N4Q1) | 0.06 (inactive)
69 | COX7C (UniProt P15954) | 0.048 (inactive)
70 | CLPX (UniProt O76031) | 0.011 (inactive)
71 | CKS1B (UniProt P61024) | -0.03 (inactive)
72 | C19orf53 (UniProt Q9UNZ5) | 0.061 (inactive)
